Results on 45 compounds are retold here after the supplement of paper PMC11219838.

A number with no mark means an inactive call.

Common to all, as to settings: 60 µM; 5 days; temperature: 20 °C
One assay deals with Meloidogyne hapla J2. In words: proportion of mobile M. hapla J2 relative to DMSO control (fraction of DMSO control); higher = more viable, less nematicidal, active = 0.7 or less. In outline:
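Compound was pinned to 60 µM final (0.6% v/v DMSO) into 96-well wells, each holding about 25 M. hapla J2 in distilled water. Plates were sealed and shaken for 5 days at 20 °C and 200 rpm, then given 2 µL 1 M NaOH per well. Microscopic mobility scores were normalised to the mean of the plate's own DMSO wells, eight per plate, with two biological replicates averaged.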

In the next assay the test system is Ditylenchus dipsaci. In words: proportion of mobile D. dipsaci (mixed stage) relative to DMSO control (fraction of DMSO control); higher = more viable, less nematicidal, active = 0.86 or less; extreme values may be limits of the assay. The essentials: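 Mobility values are relative to DMSO controls and are averages of two biological replicates. For each well of a 96-well plate, about 20 D. dipsaci worms, grown on pea plants in Gamborg B-5 agar and funnel-extracted into water, were dispensed in distilled water. Plates received pinned compound at 60 µM final with 0.6% v/v DMSO and were sealed and shaken at 200 rpm for 5 days at 20 °C before 2 µL 1 M NaOH was added and mobile worms were scored by microscope.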

For assay [1], the system named is Caenorhabditis elegans dauer (daf-2(e1370)). Briefly: proportion of mobile C. elegans dauer larvae relative to DMSO control (fraction of DMSO control); higher = more viable, less nematicidal, active = 0.63 or less; extreme values may be limits of the assay. In outline:
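Compound was added by pinning to 60 µM final, giving 0.6% v/v DMSO, in 96-well plates containing about 20 C. elegans dauers per well in liquid NGM. These dauers came from synchronized larvae held on MYOB plates with E. coli OP50 for 48 h at 25 °C. Plates were sealed and shaken at 200 rpm at 20 °C for 5 days. Under a dissection microscope, the proportion of mobile worms was scored relative to DMSO wells, and two biological replicates were averaged.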

For `COc1nc(C)ccc1-c1noc(-c2ccccc2Br)n1`, in the assay on Meloidogyne hapla J2, the “proportion of mobile M. hapla J2” value is 0.917. Besides, the “proportion of mobile D. dipsaci” value with Ditylenchus dipsaci was 1.

On to `CC(C)Oc1ccc(-c2nc(-c3ccncc3)no2)cc1`, for which, in the assay with Meloidogyne hapla J2, the “proportion of mobile M. hapla J2” value is 1. Further, the “proportion of mobile D. dipsaci” value in the assay on Ditylenchus dipsaci is 0.941.

`Cc1ccccc1OCc1nc(-c2ccc(F)cc2)no1`: the “proportion of mobile M. hapla J2” value in the assay with Meloidogyne hapla J2 was 0.909. Further, in the assay with Ditylenchus dipsaci, the “proportion of mobile D. dipsaci” value was 1.

For the compound `COc1cccc(-c2nnc(SCC(=O)Nc3cccc(C(F)(F)F)c3)o2)c1`, in assay [1], the “proportion of mobile C. elegans dauer larvae” value is 1. For the same compound, the “proportion of mobile D. dipsaci” value with Ditylenchus dipsaci was 1.

As to `COc1ccc(-c2nc(-c3ccc(Cl)cc3)no2)cc1`, the “proportion of mobile M. hapla J2” value with Meloidogyne hapla J2 was 1. In addition, the “proportion of mobile D. dipsaci” value in the assay on Ditylenchus dipsaci is 1.

As for `CCOc1ccccc1-c1nnc(SCC(=O)N2CCC(C)CC2)o1`, the “proportion of mobile M. hapla J2” value with Meloidogyne hapla J2 is 0.856. In addition, in the assay on Ditylenchus dipsaci, the “proportion of mobile D. dipsaci” value was 1.

For the compound `Cc1ccccc1CSc1nnc(-c2ccco2)n1C`, the “proportion of mobile M. hapla J2” value in the assay with Meloidogyne hapla J2 was 1.03. Besides, the “proportion of mobile D. dipsaci” value with Ditylenchus dipsaci is 0.75 (active).

Take `COc1ccc(-c2nnc(SCc3ccccc3)o2)cc1`: the “proportion of mobile M. hapla J2” value in the assay on Meloidogyne hapla J2 was 0.96. For the same compound, the “proportion of mobile D. dipsaci” value with Ditylenchus dipsaci was 1.

In the case of `O=C(CSc1nnc(-c2ccncc2)o1)Nc1cccc(Cl)c1Cl`, the “proportion of mobile M. hapla J2” value in the assay on Meloidogyne hapla J2 was 0.818. In the assay with Ditylenchus dipsaci, the “proportion of mobile D. dipsaci” value is 1.

Regarding `Cc1cccc(-c2nnc(SCC(=O)Nc3ccccc3C(C)C)o2)c1`, in assay [1], the “proportion of mobile C. elegans dauer larvae” value was 1. Moreover, in the assay with Ditylenchus dipsaci, the “proportion of mobile D. dipsaci” value is 1.

Take `Cc1ccc(-c2nnc(SCc3ccc(Br)cc3)o2)cc1`: in the assay with Meloidogyne hapla J2, the “proportion of mobile M. hapla J2” value was 0.923. For the same compound, the “proportion of mobile D. dipsaci” value in the assay with Ditylenchus dipsaci is 1.

Take `Fc1ccc(OCc2nc(-c3ccc(Br)cc3)no2)cc1`: in the assay with Meloidogyne hapla J2, the “proportion of mobile M. hapla J2” value was 0.95. Besides, the “proportion of mobile D. dipsaci” value with Ditylenchus dipsaci is 1.

Regarding `Cc1ccc(OCc2nc(-c3ccc(Cl)cc3)no2)cc1`, in the assay with Meloidogyne hapla J2, the “proportion of mobile M. hapla J2” value was 0.901. Besides, the “proportion of mobile D. dipsaci” value in the assay with Ditylenchus dipsaci was 1.

On to `CCOc1ccccc1-c1nnc(SCC(=O)Nc2ccccc2)o1`, for which the “proportion of mobile M. hapla J2” value with Meloidogyne hapla J2 was 0.907. The “proportion of mobile D. dipsaci” value in the assay on Ditylenchus dipsaci was 1.

Regarding `Cc1ccc(-c2nnc(SCc3c(C)cc(C)cc3C)o2)cc1`, the “proportion of mobile M. hapla J2” value with Meloidogyne hapla J2 was 0.926. Besides, in the assay with Ditylenchus dipsaci, the “proportion of mobile D. dipsaci” value was 1.

Regarding `Cc1ccc(-c2noc(-c3ccc(Br)cc3)n2)cc1`, in the assay with Meloidogyne hapla J2, the “proportion of mobile M. hapla J2” value is 1.05. For the same compound, in the assay on Ditylenchus dipsaci, the “proportion of mobile D. dipsaci” value is 1.

As for `Cc1ccc(NC(=O)CSc2nnc(-c3ccccc3)o2)cc1F`, in the assay on Meloidogyne hapla J2, the “proportion of mobile M. hapla J2” value was 1.02. The “proportion of mobile D. dipsaci” value in the assay with Ditylenchus dipsaci was 1.

With `Clc1ccc(SCc2nc(-c3ccccc3)no2)cc1`, in the assay with Meloidogyne hapla J2, the “proportion of mobile M. hapla J2” value is 0.783. Moreover, the “proportion of mobile D. dipsaci” value with Ditylenchus dipsaci was 1.

Take `O=C(CSc1nnc(-c2cccc(Cl)c2)o1)NC1CCCCC1`: the “proportion of mobile M. hapla J2” value in the assay on Meloidogyne hapla J2 was 0.874. In addition, in the assay with Ditylenchus dipsaci, the “proportion of mobile D. dipsaci” value was 1.

As for `Clc1ccc(OCc2nc(-c3ccc4c(c3)OCO4)no2)cc1`, the “proportion of mobile M. hapla J2” value with Meloidogyne hapla J2 is 0.932. Also, in the assay with Ditylenchus dipsaci, the “proportion of mobile D. dipsaci” value was 1.

`COc1ccc(-c2noc(COc3ccc(F)cc3)n2)cc1`: in the assay with Meloidogyne hapla J2, the “proportion of mobile M. hapla J2” value was 0.891. Also, in the assay on Ditylenchus dipsaci, the “proportion of mobile D. dipsaci” value is 1.

As for `COc1nc(-c2ccc(C)cc2)ccc1-c1noc(C)n1`, in the assay on Meloidogyne hapla J2, the “proportion of mobile M. hapla J2” value was 0.9. The “proportion of mobile D. dipsaci” value in the assay on Ditylenchus dipsaci was 1.

For `COc1ccc(-c2noc(-c3ccc(C)cc3)n2)cc1`, the “proportion of mobile M. hapla J2” value in the assay on Meloidogyne hapla J2 was 0.998. In the assay with Ditylenchus dipsaci, the “proportion of mobile D. dipsaci” value is 0.932.

For `O=C(CSc1nnc(-c2ccccc2Cl)o1)NCc1ccccc1`, the “proportion of mobile M. hapla J2” value in the assay with Meloidogyne hapla J2 is 1.04. The “proportion of mobile D. dipsaci” value in the assay with Ditylenchus dipsaci is 1.

For the compound `Clc1cccc(OCc2nc(-c3cccs3)no2)c1`, the “proportion of mobile M. hapla J2” value in the assay with Meloidogyne hapla J2 is 0.942. Besides, the “proportion of mobile D. dipsaci” value with Ditylenchus dipsaci is 1.

Regarding `CCCOc1ccc(-c2ccc(-c3nc(-c4cccnc4)no3)cc2)cc1`, in the assay with Meloidogyne hapla J2, the “proportion of mobile M. hapla J2” value is 1.02. In the assay on Ditylenchus dipsaci, the “proportion of mobile D. dipsaci” value is 1.

With `O=C(CSc1nnc(-c2ccco2)o1)Nc1cccc2ccccc12`, the “proportion of mobile M. hapla J2” value with Meloidogyne hapla J2 is 0.956. Also, the “proportion of mobile D. dipsaci” value with Ditylenchus dipsaci was 1.

Take `COc1ccc(-c2nnc(SCC(=O)Nc3ccc(Cl)cc3Cl)o2)cc1`: the “proportion of mobile C. elegans dauer larvae” value in assay [1] is 1. The “proportion of mobile D. dipsaci” value with Ditylenchus dipsaci was 1.

Regarding `Cc1ccc(-c2noc(COc3ccc(Cl)cc3)n2)cc1`, the “proportion of mobile M. hapla J2” value with Meloidogyne hapla J2 was 1.02. Moreover, the “proportion of mobile D. dipsaci” value with Ditylenchus dipsaci was 1.

`COc1nc(-c2ccc(Cl)cc2)ccc1-c1noc(-c2ccncc2)n1`: the “proportion of mobile C. elegans dauer larvae” value in assay [1] is 1. In addition, the “proportion of mobile D. dipsaci” value with Ditylenchus dipsaci is 1.

In the case of `Fc1cccc(-c2nc(-c3ccccc3)no2)c1`, the “proportion of mobile M. hapla J2” value in the assay on Meloidogyne hapla J2 is 0.867. Moreover, the “proportion of mobile D. dipsaci” value with Ditylenchus dipsaci was 1.

Turning to `COc1ccc(-c2noc(COc3ccccc3C)n2)cc1`, in the assay on Meloidogyne hapla J2, the “proportion of mobile M. hapla J2” value was 1.03. Also, in the assay on Ditylenchus dipsaci, the “proportion of mobile D. dipsaci” value was 1.

Take `CCc1ccc(OCc2nc(-c3cccc(OC)c3)no2)cc1`: in the assay on Meloidogyne hapla J2, the “proportion of mobile M. hapla J2” value is 0.74. For the same compound, the “proportion of mobile D. dipsaci” value in the assay on Ditylenchus dipsaci is 1.

On to `CCNC(=O)c1ccccc1-c1nc(-c2ccccc2)no1`, for which the “proportion of mobile M. hapla J2” value with Meloidogyne hapla J2 is 0.908. Besides, the “proportion of mobile D. dipsaci” value in the assay on Ditylenchus dipsaci was 1.

Regarding `Brc1ccc(-c2nc(-c3cccnc3)no2)cc1`, the “proportion of mobile M. hapla J2” value with Meloidogyne hapla J2 was 0.984. For the same compound, the “proportion of mobile D. dipsaci” value with Ditylenchus dipsaci was 1.

On to `COc1cccc(-c2nc(-c3ccc(C)cc3)no2)c1`, for which the “proportion of mobile M. hapla J2” value with Meloidogyne hapla J2 is 0.953. Moreover, in the assay with Ditylenchus dipsaci, the “proportion of mobile D. dipsaci” value is 1.

For the compound `CC(=O)Nc1ccc(-c2nc(-c3ccccc3)no2)cc1`, the “proportion of mobile M. hapla J2” value with Meloidogyne hapla J2 is 0.961. In addition, the “proportion of mobile D. dipsaci” value in the assay on Ditylenchus dipsaci is 1.

Take `O=C(CSc1nnc(-c2ccco2)o1)NC1CCCCC1`: the “proportion of mobile M. hapla J2” value in the assay with Meloidogyne hapla J2 is 0.824. Further, in the assay on Ditylenchus dipsaci, the “proportion of mobile D. dipsaci” value was 1.

Turning to `Cc1ccoc1-c1nnc(-c2ccco2)o1`, the “proportion of mobile M. hapla J2” value in the assay on Meloidogyne hapla J2 is 0.949. Also, the “proportion of mobile D. dipsaci” value in the assay on Ditylenchus dipsaci was 0.833 (active).

As to `CCOc1ccccc1-c1nc(-c2ccc(NC(=O)CCc3ccc(OC)cc3)cc2)no1`, in the assay with Meloidogyne hapla J2, the “proportion of mobile M. hapla J2” value is 0.918. In addition, the “proportion of mobile D. dipsaci” value with Ditylenchus dipsaci is 1.

For `Cc1ccc(C(=O)CSc2nnc(-c3ccccc3)o2)cc1`, the “proportion of mobile M. hapla J2” value in the assay on Meloidogyne hapla J2 was 0.968. Besides, the “proportion of mobile D. dipsaci” value in the assay on Ditylenchus dipsaci was 1.

On to `Cn1c(SCc2cccc(F)c2)nnc1-c1ccco1`, for which the “proportion of mobile C. elegans dauer larvae” value in assay [1] is 1. Besides, in the assay with Ditylenchus dipsaci, the “proportion of mobile D. dipsaci” value is 1.

Turning to `CC1CC(C)CN(C(=O)CSc2nnc(-c3ccccc3)o2)C1` (stereo not given), the “proportion of mobile C. elegans dauer larvae” value in assay [1] was 1. Also, the “proportion of mobile D. dipsaci” value in the assay on Ditylenchus dipsaci was 1.

With `COc1cccc(-c2noc(COc3ccc(C)c(C)c3)n2)c1`, in assay [1], the “proportion of mobile C. elegans dauer larvae” value was 1. The “proportion of mobile D. dipsaci” value with Ditylenchus dipsaci was 1.

Consider `CCOC(=O)c1sc(NC(=O)CSc2nnc(-c3ccc(Cl)cc3)o2)c(C#N)c1C`, for which, in assay [1], the “proportion of mobile C. elegans dauer larvae” value is 1. For the same compound, the “proportion of mobile D. dipsaci” value in the assay with Ditylenchus dipsaci was 1.
